Source: PubChem BioAssay
The full list was thinned out, with hits kept by preference.
RmlCD inh mix: inhibitors of RmlC and RmlD coupled enzymes; RmlC/RmlD coupled enzyme inhibition, 384-well mixture HTS; inhibition, % at 5.5 µM; 0.39% of 110,000 active; AID 1532; in the data active = inhibition above about 30%, passing the limit was not always enough; inconclusive = no clear call, values can overlap the other calls
HIV RNase H inh-1: inhibitors of HIV-1 reverse transcriptase RNase H. P04585. inhibition, % at 10 µM. 1.9% of 65,000 active. RT-RNase H RNA/DNA duplex cleavage, fluorescence. AID 565; in the data active = inhibition above about 50%
HIV RNase H inh-2: confirmation of HIV-1 reverse transcriptase RNase H inhibitors; inhibition, % at 10 µM; Recombinant RT RNase H, fluorescent RNA/DNA duplex cleavage; 39% of 1,000 active; AID 651; shares compounds with HIV RNase H inh-1; in the data active = inhibition above about 48%; inconclusive = no clear call, values can overlap the other calls
* hit, by the source's call; i = inactive; ? = inconclusive; nt = no result shown.

SMILES	RmlCD inh mix	HIV RNase H inh-1	HIV RNase H inh-2
CN1CC(=O)N(CC(=O)Nc2ccc(N(C)C)cc2)c2ccccc2C1=O	-8	5	nt
Cc1ccc(C)c(Cn2c(=O)n(CCC(=O)NCc3ccco3)c(=O)c3ccccc32)c1	nt	75*	48
O=C1NC(c2cccnc2)Nc2sc3c(c21)CCCC3 (stereo not drawn)	-4	nt	nt
Nc1c(S(=O)(=O)c2cccc(Cl)c2)c2nc3ccccc3nc2n1/N=C/c1ccc(O)c(O)c1	-2	92*	58*
CCCc1nnc(NC(=O)Cn2c(=O)oc3ccccc32)s1	nt	77*	-16
Cc1c(Cl)cccc1NC(=O)c1nc(C)n(-c2cc(OC(C)C)c(Cl)cc2Cl)n1	-3	nt	nt
O=C(c1ccc(-c2ccccc2)cc1)N1CCCC1	-8	-9	nt
Cc1cc(OC(=O)c2ccc(S(=O)(=O)N(C)C)cc2)cc(=O)o1	-6	0	nt
CCN(CC)C(=O)c1sc2nc(-c3cccs3)cc(-c3ccc(Cl)cc3)c2c1N	13	nt	nt
O=C(CSc1nnc(-c2ccc(F)cc2)o1)c1ccc2c(c1)OCCO2	-1	59*	?
CS(=O)(=O)c1ccc(N)cc1	14	-10	nt
CCCOc1ccc2c(C)c(CC(=O)OC)c(=O)oc2c1	-9	-10	nt
O=C(C(c1ccccc1)N1CCOCC1)N1CCOCC1 (stereo not drawn)	41	-12	nt
CCCCC1=CC2=CC(=O)C(C)(OC(=O)CC)C(=O)C2=CN1CCc1ccccn1 (stereo not drawn)	6	nt	nt
CC1CCCCN1C(=O)CN1C(=O)CN(C)C(=O)c2ccccc21 (stereo not drawn)	-8	1	nt
Nc1c(C(=O)Nc2ccc(F)cc2)sc2nc(-c3ccco3)ccc12	14	89*	40
COCCCn1c(=N)c(C(=O)NCc2ccc3c(c2)OCO3)cc2c(=O)n3ccccc3nc21	20	-27	nt
Cc1ccc(CNC(=O)c2cc3c(=O)n4cccc(C)c4nc3n(CC3CCCO3)c2=N)cc1 (stereo not drawn)	nt	-6	nt
C=CCOC(=O)COc1ccc2c(C)c(CC)c(=O)oc2c1	10	-13	nt
C/C=C/CSc1nc2c(c(=O)[nH]c(=O)n2C)n1Cc1ccc(C)cc1	-9	80*	72*
CC(C)OC(=O)c1cc2ccccc2[nH]1	-10	nt	nt
Cn1c(SCc2nc(-c3ccc(Cl)cc3)no2)nnc1-c1ccco1	-8	-32	nt
COc1ccc(N2CCN(C(=O)C3CCN(S(=O)(=O)N4CCOCC4)CC3)CC2)cc1	-10	1	nt
COP(C)(=O)c1c(C)nn(-c2ccccc2)c1C (stereo not drawn)	nt	-4	nt
Cc1ccc(-c2cc(-c3ccccc3)[nH]c(=S)c2C#N)cc1	0	nt	nt
SMILES	RmlCD inh mix	HIV RNase H inh-1	HIV RNase H inh-2
Cc1[nH]c(=O)[nH]c(=O)c1S(=O)(=O)N1CCCC(C(=O)NCCc2ccccc2)C1 (stereo not drawn)	2	2	nt
Cc1c(NS(=O)(=O)c2ccccc2)cc(Cl)c(O)c1C	-5	74*	33
COc1cc(-c2nnn(CC#N)n2)ccc1OCc1ccccc1	-6	-19	nt
CCOc1ccccc1N1CCN(S(=O)(=O)CC)CC1	-13	53*	0
O=C(Nc1ccncc1)c1c(O)c2ccccc2n(Cc2ccccc2)c1=O	nt	4	nt
CCCSc1nc(C)c(-c2csc(C(C#N)=C3CCCC3)n2)cc1C#N	21	58*	4
CCOC(=O)c1c(NC(=O)c2nn(CC)cc2Br)sc2c1CCCCC2	-65	88*	2
CCCCNC(=O)c1onc(CSc2ccncc2)c1C(=O)NCCCC	-10	nt	nt
CCCNC(=O)c1cccc(COCC(F)(F)F)c1	8	nt	nt
O=C(NCc1ccco1)c1cccc2ccccc12	4	-4	nt
CCCCOC(=O)CSCC(=O)Nc1cc(C)on1	-10	71*	5
COc1cccc(C(c2nnnn2CCc2ccccc2)N2CCN(c3ccccc3)CC2)c1OC (stereo not drawn)	-18	16	nt
COC(=O)c1ccc2c(c1)C(C)(C)C(/C=C/c1ccc(O)cc1)=[N+]2C	19	nt	nt
N#CC1=C2SCN(c3ccccc3)CN2C(=O)CC1c1ccccc1Cl (stereo not drawn)	6	67*	26
O=C(Cn1ncc2c(=O)oc3ccccc3c21)N1CCC(N2CCCCC2)CC1	2	5	nt
CCn1c(=NC(=O)c2ccc(N3C(=O)CCC3=O)cc2)sc2c(OC)ccc(OC)c21	-16	56*	?
O=C1c2ccccc2C(=O)N1c1ccc(-c2nc3ccccc3o2)cc1	29	13	nt
CCc1ccccc1N1CSC2=C(C#N)C(c3ccccc3F)CC(=O)N2C1 (stereo not drawn)	-3	89*	59*
Cc1[nH]c2ccc(-c3nnc(SCC(=O)c4ccc(F)cc4)o3)cc2c1C	9	79*	?
Cc1nnc(SCC2=C(C(=O)O)N3C(=O)[C@@H](NC(=O)Cn4cnnn4)[C@H]3SC2)s1	-9	0	nt
Cc1c(Cc2ccccc2)sc(N)c1C(N)=O	7	82*	?
COc1ccc(C2CC(=O)N3CN(Cc4ccco4)CSC3=C2C#N)cc1 (stereo not drawn)	-35	20	nt
COc1ccc(OC)c(S(=O)(=O)NC2CCN(Cc3ccccc3)CC2)c1	-9	-8	nt
O=S(=O)(c1cccc2cnccc12)N1CCCNCC1	-12	-6	nt
CCOC(=O)CSC1=C(C#N)C(c2ccccc2F)C(C(C)=O)=C(C)N1 (stereo not drawn)	7	1	nt
SMILES	RmlCD inh mix	HIV RNase H inh-1	HIV RNase H inh-2
c1cncc(-c2nn3c(Cn4cnc5ccccc54)nnc3s2)c1	-6	97*	68*
COc1ccc(S(=O)(=O)c2c(N)n(Cc3ccco3)c3nc4ccccc4nc23)cc1	nt	47	nt
Cc1c(OCC(F)(F)F)ccnc1CS(=O)c1nc2ccccc2[nH]1 (stereo not drawn)	6	74*	33
CCc1ccccc1NC(=O)C(CC)Sc1nc2cc3c(cc2c(=O)n1Cc1ccco1)OCO3 (stereo not drawn)	-13	78*	-12
COC(=O)c1ccc(N2CCOCC2)c(NC(=O)Nc2cccc(OC)c2)c1	10	87*	-2
CCOC(=O)C1=C(C)N=c2s/c(=C3\C(=O)Nc4ccccc43)c(=O)n2C1c1ccc2c(c1)OCO2 (stereo not drawn)	6	86*	67*
O=C(O)c1cc(S(=O)(=O)Nc2ccc3oc(=O)sc3c2)ccc1O	5	82*	64*
Cc1sc2nc(SCC(=O)NCc3ccco3)n(CCc3ccccc3)c(=O)c2c1C	9	82*	59*
COc1ccc(-c2c(C#N)c(SCC(N)=O)nc3c2CCCC3)cc1	-11	nt	nt
O=C(COc1ccc2c(c1)OCO2)Nc1ccc2c(c1)oc1ccccc12	8	59*	nt
N#CC1=C(N)SC(N)=C(C#N)C1C1CC=CCC1 (stereo not drawn)	6	2	nt
COC(=O)c1ccccc1NC(=O)c1cccc(NC(=O)CSCc2ccccc2)c1C	-12	nt	nt
CCc1c(C)nc2cc(-c3ccc(OC)c(OC)c3)nn2c1N1CCCC1	3	-35	nt
CCOCCn1c(SCc2ccc(F)cc2)nc2c1c(=O)[nH]c(=O)n2C	-7	-24	nt
Cc1cnc(C(=O)OCC(=O)Nc2cccc(Cl)c2)cn1	-6	0	nt
C[C@@H]1CCC[C@]2(O[C@@H](CCO)C[C@H](O)[C@H]2O)O1	i	nt	nt
CCOc1ccc(NS(=O)(=O)c2ccc(NS(=O)(=O)c3ccccc3)cc2)cc1	6	nt	nt
Cc1sc(-n2c(C)cc(/C=C3\SC(=S)NC3=O)c2C)c(C#N)c1C	0	nt	nt
O=C(c1cc(-c2ccc(O)cc2)on1)N1CCc2ccccc2C1	-4	-53	nt
COc1ccc(NC(=O)c2oc3ccccc3c2NC(=O)c2ccc(OC)c(OC)c2)c(OC)c1	nt	6	nt
NNC(=O)C=C1CCN(c2ncc(C(F)(F)F)cc2Cl)CC1	-7	nt	nt
